# NOMO-1 viab = NOMO-1 AML cell viability reduction, primary screen, STK33 inhibitor project, CellTiter-Glo luminescence; NOMO-1 AML viability, 72 h; inhibition, % (concentration not given with the values); 7.5% of 37,000 active; AID 2330, 2010; in the data active means inhibition above about 80%
# mut p53 react = mutant p53 pathway re-activators, primary screen, cell-based, SW480, luciferase, single point, HTS | SW480 PUMA-promoter luciferase, p53 mutant reactivation | activation, % at 9.98 µM | 1.5% of 28,000 active; in the data active means activation above about 52%
# STK33 inh = STK33 kinase inhibitors, primary screen, biochemical, luminescence, ADP-Glo, MBP substrate; Serine/threonine-protein kinase 33 (Homo sapiens), Q9BYT3; inhibition, % at 12.5 µM; 0.44% of 27,000 active; in the data active means inhibition above about 20%
# ID4 SMM = binders of human ID4 protein, primary screen, biochemical, small molecule microarray, single point | DNA-binding protein inhibitor ID-4 (Homo sapiens), P47928 | Flag-ID4 binding, fluorescence F/B | calls only | 1.2% of 31,000 active; call rule not given here;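 further: a binder raises fluorescence above local background on the spot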
# Target sequence (P47928 whole entry, looked up): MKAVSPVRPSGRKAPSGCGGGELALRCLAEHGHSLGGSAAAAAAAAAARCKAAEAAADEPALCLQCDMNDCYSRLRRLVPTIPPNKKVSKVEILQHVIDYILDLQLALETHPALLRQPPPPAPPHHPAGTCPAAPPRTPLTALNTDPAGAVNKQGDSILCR
# Numbers without * were called inactive; i = inactive; · = not tested or not shown; + = active, no number. This excerpt belongs to a sample that is enriched for hits.
SMILES,NOMO-1 viab,mut p53 react,STK33 inh,ID4 SMM
COc1ccc(C(=O)n2nc(-c3ccc(Cl)cc3)nc2NCc2ccco2)cc1OC,35.9,80.0*,3.2,i
C[C@H](CO)N1C[C@H](C)[C@@H](CN(C)Cc2ccncc2)Oc2c(NC(=O)CCCCCC(=O)Nc3ccccc3N)cccc2C1=O,15.1,·,·,·
CC(O)c1cc(-c2ccc(Cl)cc2Cl)no1 (stereo unspecified),·,112.9*,·,i
C[C@H]1CN([C@@H](C)CO)C(=O)c2cccc(NC(=O)c3nc4ccccc4s3)c2O[C@H]1CN(C)C(=O)Nc1ccc(C(F)(F)F)cc1,109.5*,·,·,·
CCOC(=O)c1c(NC(=O)C(C)n2nc([N+](=O)[O-])c(Br)c2C)sc(C)c1C (stereo unspecified),39.7,-0.4,-3.4,i
C[C@@H]1CN([C@@H](C)CO)C(=O)Cc2cc(NC(=O)Nc3ccc(C(F)(F)F)cc3)ccc2O[C@@H]1CN(C)S(=O)(=O)c1ccccc1,112.1*,·,3.6,·
C[C@@H]1CN([C@H](C)CO)C(=O)c2cccc(NC(=O)CCCCCC(=O)Nc3ccccc3N)c2O[C@@H]1CN(C)S(=O)(=O)c1ccc(Cl)cc1,94.6*,·,·,·
C[C@H](CO)N1C[C@H](C)[C@@H](CN(C)C(=O)Nc2cccc3ccccc23)Oc2c(NC(=O)Nc3ccc(C(F)(F)F)cc3)cccc2C1=O,117.3*,·,·,·
COc1ccc(NC(=O)N(C)C[C@H]2Oc3ccc(NC(=O)NC4CCCCC4)cc3C(=O)N([C@H](C)CO)C[C@H]2C)cc1,4.4,·,·,·
CCOC(=O)NC1c2ccccc2Sc2ccc(Cl)cc21 (stereo unspecified),·,-18.0,·,i
COc1cccc(NC2=C(C#N)C(=O)NC(c3cccc(OC)c3O)S2)c1 (stereo unspecified),11.3,·,·,·
C=CC1CCC(N(Cc2ccccc2)S(=O)(=O)c2ccc(C)cc2)C(O)C1 (stereo unspecified),·,6.7,·,i
Cc1ccc(C)c(OCCCCSc2ncccn2)c1Cl,43.6,38.9,-2.9,i
COC(=O)c1ccc(COc2ccc3c(c2)oc(=O)c2cc(OC)ccc23)o1,30.4,5.5,5.7,i
C[C@H]1CN([C@@H](C)CO)C(=O)CCCn2cc(nn2)CO[C@@H]1CN(C)C(=O)CCCN(C)C,·,12.1,-1.0,i
O=C(CC(Sc1ccc(Br)cc1)C(=O)O)c1ccc(Cl)cc1 (stereo unspecified),115.4*,·,·,·
C[C@@H]1CN([C@@H](C)CO)C(=O)c2cccc(NC(=O)Nc3ccc(C(F)(F)F)cc3)c2O[C@@H]1CN(C)S(=O)(=O)c1ccc(Cl)cc1,122.4*,-28.0,·,i
C[C@@H]1CN([C@@H](C)CO)C(=O)c2cc(NC(=O)NC3CCCCC3)ccc2O[C@H]1CN(C)C(=O)Nc1ccccc1,5.8,11.5,·,i
COc1ccccc1Nc1nc(N)nc(CSc2ncccn2)n1,27.0,85.7*,-0.4,i
CC(=O)Nc1ccc(NC(=O)CNS(=O)(=O)c2c(C)cc(C)cc2C)cc1,-3.1,7.6,-5.8,+
C[C@H]1CN([C@@H](C)CO)C(=O)Cc2cc(NC(=O)Nc3ccc(F)cc3)ccc2O[C@@H]1CN(C)Cc1ccncc1,-1.1,7.7,2.4,·
C(=C\c1ccccc1)/C=N/N1CCN(Cc2cccc3ccccc23)CC1,·,18.1,·,i
C[C@@H]1CN([C@H](C)CO)C(=O)c2cc(-c3ccc(C#N)cc3)cnc2O[C@H]1CN(C)CC1CCCCC1,·,·,·,i
C[C@@H]1CN([C@H](C)CO)C(=O)c2cccc(NC(=O)CCCCCC(=O)Nc3ccccc3N)c2O[C@H]1CN(C)Cc1ccc(-c2ccccc2)cc1,125.7*,·,·,·
C[C@H](CO)N1C[C@H](C)[C@@H](CN(C)CC2CCCCC2)OCc2cn(nn2)CCCC1=O,·,·,1.3,+
SMILES,NOMO-1 viab,mut p53 react,STK33 inh,ID4 SMM
COc1cc(/C=C/c2cc(O)cc(O)c2)ccc1O[C@@H]1O[C@H](CO)[C@@H](O)[C@H](O)[C@H]1O,27.8,65.7*,-0.7,i
CCOC(=O)Nc1cccc(NC(=O)CC2c3ccccc3Oc3ccccc32)c1,71.8,-14.4,2.1,i
COC(=O)CC(O)(CCCC(C)(C)O)C(=O)O[C@@H]1C(OC)=C[C@]23CCCN2CCc2cc4c(cc2[C@@H]13)OCO4 (stereo partly specified),98.8*,-77.1,3.7,·
C[C@H]1CN([C@@H](C)CO)C(=O)CCCn2nncc2CO[C@H]1CN(C)CC1CCCCC1,·,·,-0.6,i
C[C@@H]1CN([C@@H](C)CO)C(=O)Cc2cc(N(C)C)ccc2O[C@@H]1CN(C)S(=O)(=O)c1cccs1,-8.8,-5.1,-2.4,i
C[C@H](CO)N1C[C@H](C)[C@@H](CN(C)C)OCCCC[C@H](C)Oc2ccc(NC(=O)Nc3ccc(C(F)(F)F)cc3)cc2C1=O,·,-9.5,·,i

# Source: PubChem (Broad Institute)
